Screens as filed in PubChem.
Rows were chosen to be rich in hits. Some 19% of all compounds tested hit in one or more screens of this group.
DT40 TDP1 CPT = growth inhibition of DT40 Tdp1-/-;hTDP1 cells with camptothecin (screen for TDP1 inhibitors); chicken DT40 Tdp1-/-;hTDP1 cells + 20 nM CPT, ATP luminescence, 48 h; Potency, µM (top dose mostly 46.2 µM), usual class: inhibitors; 420,000 compounds, 12% hits; also: nearly all actives have a fitted effect of over 55% in size
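Chicken DT40 Tdp1-/- cells stably complemented with human TDP1 were seeded at 400 cells/well in medium containing 20 nM camptothecin, exposed to pin-transferred compounds, and grown at 37 °C for at least 48 hr. Viability was read as ATP luminescence.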
IL1B secr inh = blocks inflammasome-driven IL-1 beta release. THP-1 LPS/ATP IL-1B secretion, AlphaLISA, 16 h; stronger effect = lower value. activity change, % at 57.5 µM. 360,000 compounds, 4.7% hits. AID 743279; in the data active = activity change below about -50%; inconclusive = mostly about -30% to -49%
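Secreted IL-1B measured by AlphaLISA bead assay after 16 h compound exposure of THP-1 cells; compounds (final up to 57.5 uM) added 1 h before LPS (250 ng/mL) and ATP (1.25 mM) stimulation; lower signal means less secretion.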
HT1080NT lethal = kills 2HG-producing HT-1080-NT fibrosarcoma cells; HT-1080-NT fibrosarcoma viability, CellTiter-Glo ATP luminescence, 48 h; Potency, µM (top dose mostly 46.1 µM), actives largely listed as cytotoxic; 360,000 compounds, 1.6% hits; AID 686970;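 also: NT is the 2HG producing partner of a matched IDH1 knockdown line; nearly all actives have a fitted effect of over 55% in size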
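Compounds were tested in concentration-response format on HT-1080-NT cells for 48 hours at 37 degrees C. Cell viability came from CellTiter-Glo luminescence; curves were classified by r2, response magnitude and activity.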
TDP1 cell noCPT = qHTS for Inhibitors of human tyrosyl-DNA phosphodiesterase 1 (TDP1): qHTS in cells in absence of CPT | DT40 Tdp1-/- hTDP1 cells, no CPT, ATP luminescence, 48 h | 420,000 compounds, 15% hits | Potency, µM (top dose mostly 46.2 µM), hits mostly inhibitors; also: nearly all actives have a fitted effect of over 55% in size
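Camptothecin absent (DMSO only). Human TDP1-complemented DT40 knockout cells, 400 cells/well, 37 °C for minimum 48 hr; ATP measured via CellTiter-Glo, 30 min dark incubation, luminescence.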
HT1080 IDH1KD tx = kills HT-1080 cells with IDH1 knockdown; HT-1080 IDH1 knockdown viability, ATP luminescence, 48 h; Potency, µM (titrated, usually from 46.1 µM), most hits filed as cytotoxic; AID 686971; 360,000 compounds, 2% hits
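Knockdown cells (IDH1KD HT-1080) received compounds 2 h after plating at 750 cells/well and were kept 48 h at 37 °C in 5% FBS RPMI. A CellTiter-Glo luminescence read gave % activity for curve fitting.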
Hits are given with their value; i = inactive; ? = inconclusive; nt = no result shown; [ ] = remark or other dose. Unless noted, calls follow the shape of the dose curve; as a rule, active = well fitted curve in the direction sought with a large enough effect; inconclusive = small, poorly fitted or top-dose-only effect, or another doubt; inactive = no such curve, though single readings can be large; an effect the other way counts as inactive or inconclusive.

SMILES	DT40 TDP1 CPT	IL1B secr inh	HT1080NT lethal	TDP1 cell noCPT	HT1080 IDH1KD tx
Cc1cc(C)nc(Nc2nc(C(N)Cc3ccc(F)cc3)cs2)n1 (stereo not drawn)	15µM	i	?	21µM	13µM
Cc1c(N=C2N=C(NC(=O)Nc3ccc(Cl)cc3)c3ccccc32)c(=O)n(-c2ccccc2)n1C	18µM	i	i	23µM	i
O=C(NC1CCCCC1)c1cccc2c1C(=O)c1ccc(-c3ccc(OC(F)(F)F)cc3)cc1S2(=O)=O	9.2µM	i	i	9.2µM	i
C/C(=N\NC(=O)c1ccccc1OCCOc1ccccc1)c1ccccc1F	?	-65	?	16µM	?
Cc1cccc(C)c1C(O)c1ncc(-c2cccc(C(F)(F)F)c2)[nH]1 (stereo not drawn)	?	i	?	?	?
O=C(Nc1ccc(Cl)cc1)c1ccc2sc([C@@H]3O[C@H](CO)[C@@H](O)[C@H]3O)nc2c1	?	i	i	?	?
NS(=O)(=O)c1ccc(NC(=O)c2nc(S(=O)(=O)Cc3ccccc3F)ncc2Cl)cc1	10µM	nt	nt	7.08µM	nt
O=S(=O)(c1ccccc1)N1CCN(c2ncnc3scc(-c4ccccc4)c23)CC1	16µM	i	i	?	i
O=[N+]([O-])c1ccc(C2CC(c3ccccc3)=Nc3ccccc3S2)cc1 (stereo not drawn)	?	i	i	21µM	i
CC1(C)Cc2c(cnn2-c2ccc(F)cc2)C(NC(=O)CCN2CCCC2=O)C1 (stereo not drawn)	18µM	i	i	?	i
Cc1ccc(F)cc1-c1nc(NCC2CC2)nc2ccsc12	?	i	i	?	i
O=C1Nc2ccccc2/C1=C/c1ccccc1Cl	i	i	?	?	?
O=C(CN(C(=O)c1csnn1)c1cccc2ccccc12)NCc1ccc(F)cc1	i	i	i	?	i
COc1ccc(-c2cc3c(=O)n(CC(=O)Nc4cc(F)ccc4F)ccn3n2)cc1OC	i	nt	nt	i	nt
COc1ccc2nc(NN=C(C)c3ccccn3)cc(C)c2c1	1.6µM	-102	i	2.9µM	12µM
CCOC(=O)N1CCc2c(sc(NCc3sccc3C)c2C(=O)Nc2ccccc2OCC)C1	?	nt	nt	23.1µM	nt
Nc1nc(CN2CCN(C(c3ccccc3)c3ccccc3)CC2)nc(Nc2ccccc2)n1	?	i	?	23µM	?
O=C(NCc1ccco1)Nc1cccc([N+](=O)[O-])c1	?	i	?	i	i
COc1cccc(-n2ccnc2SCC(=O)Nc2ccccc2F)c1	i	-70	i	i	i
COc1ccc(O)c(C(=O)c2cnn(C(=O)c3cccc(N(C)C)c3)c2)c1	18µM	i	i	18µM	i
Cc1cc(C)c(S(=O)(=O)N2CCN(c3ccc([N+](=O)[O-])c(-n4nc(C)cc4C)c3)CC2)c(C)c1	26µM	i	i	21µM	i
COc1ccc(C2c3c(ccc4ccccc34)Oc3ncn4nc(Cc5ccccc5)nc4c32)cc1OC (stereo not drawn)	i	i	i	?	?
CCOC(=O)N1CCC(N2C(=O)c3ccccc3C2Nc2ccccc2C)CC1 (stereo not drawn)	?	i	i	?	i
CCOc1ccccc1NC(=O)c1c(NCc2cccs2)sc2c1CCCCC2	?	nt	nt	20.6µM	nt
O=[N+]([O-])c1cc(C(F)(F)F)ccc1NCCNC(=S)Nc1ccc(Cl)cc1	29µM	-88	18µM	18µM	?
SMILES	DT40 TDP1 CPT	IL1B secr inh	HT1080NT lethal	TDP1 cell noCPT	HT1080 IDH1KD tx
O=C(Cc1cccc(NC(=O)C2CCN(C(=O)c3ccccc3)CC2)c1)Nc1cccc(C(=O)N2CCCC2)c1	i	i	i	i	i
COC(=O)[C@@]12CCCCN1[C@H](c1ccc(-c3ccccc3)cc1)[C@@H]1C(=O)N(C)C(=O)[C@@H]12	21µM	i	i	?	i
O=C(NCCN1CCN(c2ccccc2)CC1)Nc1cccc(Cl)c1	?	?	20.6µM	?	18.4µM
O=C(Nc1ccc(Cl)cn1)c1ccc2[nH]c(=O)c(=O)[nH]c2c1	i	i	i	i	i
Cc1cc(C(=O)OCC(=O)N(C)c2ccccc2)c(C)o1	i	i	i	i	i
CCCn1c(=O)c2ccccc2n2c(SCC(=O)c3cc(C)n(CCOC)c3C)nnc12	i	i	i	i	i
CC(NC(=O)CN1C(=O)NC2(CCc3ccccc32)C1=O)c1ccc2c(c1)OCCO2 (stereo not drawn)	i	i	i	i	i
Cc1ccccc1NC(=O)N1CCC(CN2CCCC2)CC1	i	nt	nt	i	nt
Cc1ccc(Cl)cc1N1CCN(C(=O)COc2cc(=O)n(C)c3ccccc23)CC1	?	nt	nt	23.1µM	nt
O=C(NCC1CCCCC1)c1ccc(=O)[nH]c1	i	i	i	i	i
CCC(C)NC(=O)COc1ccc(OCc2ccccc2)cc1 (stereo not drawn)	?	i	i	25.9µM	i
COc1cc(OC)cc(C(=O)NCC2Cc3cccc(-c4nc(C)cnc4C)c3O2)c1 (stereo not drawn)	i[9.04 µM]	nt	nt	i	nt
